Drawing on PubChem BioAssay (NCI), this text covers growth for 24 molecules.

What all share (assay): NCI-60 one-dose screen, 48 h (100 = growth as untreated, 0 = no growth, -100 = all killed)
What all share (conditions): 10 µM unless noted

For experiment [1], the system named is SK-MEL-2 melanoma.
The subject of experiment [2] is EKVX NSCLC.
The subject of experiment [3] is SN12C renal.
The test system of experiment [4] is UO-31 renal.
The test system of experiment [5] is TK-10 renal.
Experiment [6] concerns ACHN renal.
The subject of experiment [7] is CAKI-1 renal.
In experiment [8] the test system is A498 renal.
Experiment [9] deals with CCRF-CEM leukemia.
Experiment [10] concerns MOLT-4 leukemia.

This is part of a sample that, as a whole, favours compounds with a hit. Of some 83,000 tested, about 20% had one in any assay.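 Values shown are percent growth following 48 h exposure of cells in 96-well plates to a single concentration of compound; below 10 was considered active.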 A number with no mark means an inactive call. Activity calls are given as the source filed them.

In the case of `C=C(C)[C@@H]1CC[C@]2(CN)CC[C@]3(C)[C@H](CC[C@@H]4[C@@](C)(CCCN)[C@H](C(=C)C)CC[C@]43C)[C@@H]12`, the growth in experiment [1] was 107%; in experiment [2] it was 102%; in experiment [3], 82.5%; in [4] it was 63%; in experiment [5] it was 119%; in experiment [6], 99.1%. Also, the growth in experiment [7] was 75.5%; in experiment [8], 88.7%; in [9] it was 66.6%; in experiment [10] it was 57%.
Consider `N#CC1C(=N)Cc2ccccc2-c2ccccc21` (stereo not given), for which the growth in experiment [1] was 31.1%; in [2], 67.1%; in experiment [3] it was 54.2%; in experiment [4] it was 53.8%; in experiment [5], 78.1%; in experiment [6], 75%. The growth in [7] is 29%; in experiment [8], 55.3%; in experiment [9], 62.6%; in experiment [10], 25.8%.
Take `COc1cccc(-c2nn(-c3ccccc3)cc2-c2ccnc(NCCCNS(=O)(=O)c3cccc(F)c3)c2)c1`: the growth is 4% (active) in experiment [1]; 45.1% in experiment [2]; 32.3% in experiment [3]; 9.64% (active) in experiment [4]; 36.9% in [5]; 19.4% in experiment [6]. Further, the growth in experiment [7] is 32.4%; in [8] it was 30.4%; in [9], 11.4%; in experiment [10], -3.37% (active).
In the case of `CCOc1ccc(NC(=O)c2ccoc2COc2ccccc2)cc1`, the growth is 106% in experiment [1]; 96.1% in experiment [2]; 99.1% in experiment [3]; 79.8% in experiment [4]; 101% in experiment [5]; 106% in [6]. Besides, the growth in experiment [7] is 95.7%; in [8], 108%; in [9], 95%; in experiment [10] it was 97%.
For `C=C(C)[C@@H]1CC[C@]2(C(=O)O)CC[C@]3(C)[C@H](CC[C@@H]4[C@@]5(C)C/C(=C/c6ccc(OC)cc6)C(=O)C(C)(C)[C@@H]5CC[C@]43C)[C@@H]12`, the growth in [1] is 38.1%; in experiment [2], 9.53% (active); in experiment [3] it was 18%; in [4], 12.6%; in [5] it was 24.5%; in [6] it was 19.6%. Besides, the growth was 23.8% in [7], 49.6% in [8], 24% in experiment [9] and 15.3% in experiment [10].
In the case of `C=C(C)[C@@H]1CC[C@]2(CN)CC[C@]3(C)[C@H](CC[C@@H]4[C@@]5(C)CCC(=O)NC(C)(C)[C@@H]5CC[C@]43C)[C@@H]12`, the growth was 98.8% in [1]; 87.3% in experiment [2]; 65.6% in experiment [3]; 58.9% in [4]; 114% in [5]; 69.1% in [6]. In addition, the growth is 59.9% in [7], 96.2% in experiment [8], 20.9% in [9] and 21.5% in experiment [10].
Take `CCN(CC)c1ccc(/C=C/c2cc(C)c3ccccc3n2)cc1`: the growth in [1] is 72.9%; in experiment [2], 92.8%; in experiment [3] it was 60%; in experiment [4], 66.6%; in experiment [5], 70.3%; in [6], 60.8%. The growth in experiment [7] is 51.9%; in experiment [8], 51.7%; in experiment [9] it was 53.4%; in experiment [10] it was 23.5%.
Consider `O=C(/C(=C(\C(=O)c1ccccc1)c1ccccc1)c1ccccc1)c1ccccc1`, for which the growth is 81.5% in experiment [1]; 40.5% in experiment [2]; 62.5% in [3]; 63.3% in experiment [4]; 86.8% in experiment [5]; 39.5% in [6]. The growth in experiment [7] was 57.8%; in experiment [8] it was 79.9%; in [9], 16.2%; in experiment [10], -7.63% (active).
With `COc1ccc(-c2n[nH]nc2-c2cc3ccccc3s2)cc1O`, the growth in [1] was 32.3%; in experiment [2] it was 41.9%; in experiment [3], 32.4%; in experiment [4], 40.5%; in experiment [5], 57%; in experiment [6], 44.4%. Further, the growth in [7] is 38.9%; in [8], 1.86% (active); in experiment [9], 16%; in experiment [10] it was 15.1%.
As to `Cc1cc2nc3c4cc(N)ccc4n(CCN(C)C)c3nc2cc1C`, the growth is 17.6% in experiment [1]; 16.8% in experiment [2]; 8.2% (active) in experiment [3]; -6.21% (active) in [4]; 41.3% in [5]; -9.44% (active) in [6]. Also, the growth in [7] is -3% (active); in [8] it was 46.3%; in [9], 23.8%; in experiment [10], 3.65% (active).
On to `O=C1c2cccc3cccc(c23)C(=O)N1CC#Cc1ccc2c3c(cccc13)C(=O)N(CCO)C2=O`, for which the growth in experiment [1] is 102%; in experiment [2] it was 76.3%; in experiment [3], 90.7%; in [4], 57.3%; in experiment [5] it was 165%; in [6], 87.1%. For the same molecule, the growth in experiment [7] is 56.8%; in experiment [8], 105%; in experiment [9] it was 80.6%; in [10], 62.3%.
Regarding `Cc1cc(C)c(NC(=O)c2sc3nc4c(cc3c2N)CCCC4)c(C)c1`, the growth is 16.8% in experiment [1]; 76.7% in experiment [2]; 50% in experiment [3]; 62.1% in experiment [4]; 64.7% in [5]; 55.8% in experiment [6]. Moreover, the growth in experiment [7] is 53.1%; in experiment [8], 12.7%; in experiment [9], 20.4%; in experiment [10], 29.9%.
`O=Cc1nc2ccccc2[nH]1`: the growth is 101% in [1]; 94.5% in experiment [2]; 101% in experiment [3]; 75.9% in experiment [4]; 97% in [5]; 106% in [6]. The growth in experiment [7] is 93.2%; in [8], 105%; in experiment [9] it was 99.8%; in experiment [10], 95.4%.
Take `N#CC1=C(N)Oc2ccc3ccccc3c2C1c1ccccc1Cl` (stereo not given): the growth in [1] was 45.9%; in experiment [2] it was 42.5%; in experiment [3], 50%; in [4], 48.9%; in experiment [5] it was 118%; in experiment [6] it was 49.9%. The growth in experiment [7] is 34.5%; in experiment [8] it was 40.1%; in experiment [9], 26.1%; in [10], 26.7%.
For the molecule `CC(=O)Oc1ccccc1C(=O)/C=C/c1cccc([N+](=O)[O-])c1`, the growth in experiment [1] is 96.2%; in experiment [2], 75.6%; in experiment [3], 78.9%; in experiment [4], -28.1% (active); in [5], 134%; in experiment [6], 75.3%. Moreover, the growth in experiment [7] is 67.6%; in experiment [8], 92.6%; in [9] it was 5.04% (active); in [10], 50.8%.
In the case of `C[C@H]1OC(=O)/C=C/[C@@H](O)[C@@H](O)CCCCCCCC[C@@H]1O`, the growth in [1] is 102%; in [2] it was 99.6%; in experiment [3], 101%; in [4], 82.6%; in experiment [5], 96.9%; in [6] it was 100%. Also, the growth in experiment [7] was 96.3%; in [8], 71.1%; in [9], 62.4%; in [10], 106%.
As to `Fc1ccc(NCc2nnc(-c3ccc(Cl)cc3)o2)cc1`, the growth in experiment [1] was 85.5%; in experiment [2], 77%; in experiment [3], 79.4%; in [4] it was 54.3%; in experiment [5], 126%; in experiment [6], 78.7%. Further, the growth in experiment [7] was 69.8%; in experiment [8] it was 77.2%; in experiment [9], 74.6%; in experiment [10], 49.6%.
For `N#C/C(=C\c1ccc(-c2ccccc2)o1)c1nc(-c2ccco2)cs1`, the growth in [1] is 106%; in experiment [2] it was 37.3%; in experiment [3], 92.3%; in experiment [4], 55.2%; in experiment [5] it was 55.8%; in [6], 93.4%. For the same molecule, the growth in [7] is 85.2%; in experiment [8], 125%; in experiment [9] it was 95.9%; in [10], 98.7%.
For `NNC(=O)c1nc2ccccc2[nH]1`, the growth in [1] was 99.4%; in experiment [2], 102%; in [3], 102%; in experiment [4], 101%; in experiment [5] it was 111%; in experiment [6] it was 107%. The growth was 94.9% in experiment [7], 96.2% in [8], 109% in experiment [9] and 79.8% in experiment [10].
As to `COc1cccc2c1C(=O)c1c(O)c3c(c(O)c1C2=O)C[C@@](O)(C(=O)CO)C[C@@H]3OC1C[C@H](N)[C@H](O)[C@H](C)O1` (stereo not given in full), the growth was -75.3% (active) in experiment [1]; 1.39% (active) in experiment [2]; 6.88% (active) in experiment [3]; -40.7% (active) in [4]; 5.67% (active) in experiment [5]; -11% (active) in [6]. Besides, the growth in experiment [7] is 1.49% (active); in experiment [8], -75.1% (active); in experiment [9] it was -25.7% (active); in experiment [10] it was -8.66% (active).
With `O=C(Nc1ccc(/C=C2\SC(=O)N(Cc3ccc(OC(F)(F)F)cc3)C2=O)cc1)c1ccc(Cl)c([N+](=O)[O-])c1`, the growth in experiment [1] was 92.6%; in experiment [2] it was 91.1%; in experiment [3], 81.6%; in experiment [4], 67.9%; in experiment [5] it was 98.5%; in experiment [6], 89.3%. For the same molecule, the growth in experiment [7] is 85.7%; in experiment [8], 82.2%; in [9], 77%; in [10], 78.4%.
With `C[C@H]1[C@H]2C3=CC[C@@H]4[C@@]5(C)C/C(=C/c6ccco6)C(=O)C(C)(C)[C@@H]5CC[C@@]4(C)[C@]3(C)CC[C@@]2(C(=O)N2CCOCC2)CC[C@@H]1C`, the growth in [1] was 106%; in experiment [2] it was 88.4%; in experiment [3] it was 73.8%; in experiment [4], 49%; in experiment [5] it was 99.6%; in experiment [6] it was 53.7%. The growth in [7] is 42.5%; in experiment [8], 94%; in experiment [9], 14.2%; in experiment [10], 6.22% (active).
For the molecule `Cc1ccc(Sc2sc(-c3ccccc3)nc2[P+](c2ccccc2)(c2ccccc2)c2ccccc2)cc1`, the growth is -37.8% (active) in [1]; 5.57% (active) in [2]; 6% (active) in experiment [3]; -39.1% (active) in experiment [4]; 14.7% in [5]; 6.46% (active) in experiment [6]. Further, the growth in [7] was -14.2% (active); in [8], -43.5% (active); in experiment [9], 7.63% (active); in [10] it was -48.2% (active).
On to `CC1(C)C(=O)CC[C@]2(C)[C@H]3C(=O)C=C4[C@@H]5C[C@@](C)(C(=O)NCCNCCN)CC[C@]5(C)CC[C@@]4(C)[C@]3(C)CC[C@@H]12`, for which the growth was 121% in experiment [1]; 105% in experiment [2]; 86% in [3]; 76.8% in [4]; 147% in experiment [5]; 104% in experiment [6]. Besides, the growth in experiment [7] was 92.5%; in [8], 101%; in [9] it was 75.9%; in [10] it was 82.5%.
